Giardia FBPA inh = inhibitors of Giardia lamblia fructose-1,6-bisphosphate aldolase. Potency, µM (top dose mostly 59.6 µM), without a hit: at the top dose activity, negative = inhibition, actives largely listed as inhibitors. 290,000 compounds, 0.71% hits. AID 2451. A8B2U2. purified Giardia FBPA; also: potency is read from the fitted curve at half-maximal effect; nearly all actives have a fitted effect of over 55% in size
Target sequence (A8B2U2 whole entry, looked up): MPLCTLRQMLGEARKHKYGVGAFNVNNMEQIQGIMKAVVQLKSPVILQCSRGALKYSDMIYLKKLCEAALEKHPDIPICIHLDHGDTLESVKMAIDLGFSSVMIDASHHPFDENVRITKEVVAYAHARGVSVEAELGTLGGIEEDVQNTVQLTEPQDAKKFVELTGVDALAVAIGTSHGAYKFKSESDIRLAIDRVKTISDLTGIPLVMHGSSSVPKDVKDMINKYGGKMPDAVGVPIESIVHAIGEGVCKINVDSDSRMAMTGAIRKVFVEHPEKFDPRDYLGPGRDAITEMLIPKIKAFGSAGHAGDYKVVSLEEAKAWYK
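Giardia FBPA (40 nM reagent) was preincubated 10 min at RT with compound (up to 57.5 uM final), then substrate plus GAPDH/TPI/NAD/arsenate coupling system with diaphorase/resazurin was added; resorufin fluorescence (525/598 nm) was read after 20 min.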
FMDV antiviral = blocks foot and mouth disease virus | FMDV antiviral cell-based qHTS | Potency, µM (titrated, usually from 57.9 µM), for inactives: at the highest dose activity change, negative = inhibition, hits mostly inhibitors | AID 1159524 | 410,000 compounds, 1.2% hits; calls by dose curve; tested in HEK293T cells; also: read-out not given here; potency is read from the fitted curve at half-maximal effect; nearly all actives have a fitted effect of over 45% in size
Tb PYK inh = blocks Trypanosoma brucei pyruvate kinase; 410,000 compounds, 0.12% hits; Potency, µM (doses to about 76.8 µM), for inactives: top-dose activity, negative = inhibition, most hits filed as inhibitors; TbPYK enzyme, Kinase-Glo Plus ATP luminescence, 45 min; Q57TT1; also: potency is read from the fitted curve at half-maximal effect; nearly all actives have a fitted effect of over 50% in size
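Luminescence from Kinase-Glo Plus, added after a 45-minute room-temperature reaction, served as the end-point read-out. The enzyme and substrate were preincubated with compound before ADP (130 uM final) initiated turnover. Concentration-effect curves came from normalized qHTS data.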
HCMV inh = inhibitors of human cytomegalovirus; HFF cells, HCMV-luciferase reporter, 72 h; active compounds read low; activity change, negative = inhibition, % at 57.5 µM; 410,000 compounds, 4.5% hits; AID 1259415; in the data active = activity change below about -60%; inconclusive = no clear call, values can overlap the other calls; inactive = above about -39%
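Steps: HFFs plated, 16 h 37C; compounds added; HCMV-luciferase added to MOI 1 PFU/cell; 72 h 37C; OneGlo reagent, 5 min room temperature; luminescence read, normalized to controls.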
RE007 growth inh = less growth of the S. pombe RE007 Vpr strain; 360,000 compounds, 0.21% hits; AID 651644; S. pombe RE007 Vpr strain, BacTiter-Glo ATP luminescence, 24 h; Potency, µM (titrated, usually from 92.2 µM), for the others: top-dose activity change, negative = less growth, hits mostly inhibitors; active = well fitted falling curve with a large enough effect; inconclusive = small, poorly fitted or top-dose-only effect; inactive = no such curve, though single readings can be large or run the other way; also: potency is read from the fitted curve at half-maximal effect; nearly all actives have a fitted effect of over 50% in size
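Fission yeast strain RE007, carrying one chromosomally integrated HIV-1 vpr copy, was seeded at OD 0.01 in PMG+AL medium with 23 nL pinned compound. After 24 h at 30 °C and 99% humidity, viability was read by BacTiter-Glo luminescence.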
Sm TGR block = inhibitors of Schistosoma mansoni thioredoxin glutathione reductase; Q962Y6; Potency, µM (series often up to 114 µM), inactives show at the top dose activity change, negative = inhibition, actives largely listed as inhibitors; 360,000 compounds, 3% hits; purified TGR, DTNB reduction, TNB absorbance 405 nm; also: potency is read from the fitted curve at half-maximal effect; nearly all actives have a fitted effect of over 60% in size
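Kinetic colorimetric format: TGR-catalysed, NADPH-driven DTNB reduction monitored via TNB absorbance. Enzyme dispensed at 20 nM; compound exposure 15 min at room temperature before reaction start.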
* hit, by the source's call; ? = inconclusive; . = no result shown; + = active, no number; [ ] = dose if it differs, or a comment. Only some compounds are listed: those with a hit (about 7.7% of all), similar ones and a draw of the others. Unless noted, calls follow the shape of the dose curve; as a rule, active = well fitted curve in the direction sought with a large enough effect; inconclusive = small, poorly fitted or top-dose-only effect, or another doubt; inactive = no such curve, though single readings can be large; an effect the other way counts as inactive or inconclusive. % is scaled to controls: 0 for no effect and ±100 for the full control effect.

SMILES | Giardia FBPA inh | FMDV antiviral | Tb PYK inh | HCMV inh | RE007 growth inh | Sm TGR block
Cc1cc(C)n2nc(SCc3cccc(S(=O)(=O)N(C)C)c3)nc2n1 | -3% | ? | 7% | -39 | -8% | 13%
O=C1CSc2ccc(S(=O)(=O)CCC(=O)NC3CCCCC3)cc2N1 | . | -11% | -3% | 0 | 7% | 22µM*
NC(=O)CCN1CC(c2cc(Cl)c(N)c(Cl)c2)=CC1=O | . | . | . | -20 | . | .
Cc1ccc(-n2c(COc3cccc(C)c3)n[nH]c2=S)cc1 | -10% | 1% | 16µM* | -15 | 1% | 4%
O=C(Nc1ccccc1Cl)c1ccc(F)c(S(=O)(=O)NCc2ccc(Cl)c(Cl)c2)c1 | . | -8% | -7% | -32 | . | 15%
CCN(CC(=O)NC(C)(C)C)C(=O)COc1c(Cl)cc(Cl)c2ccc(C)nc12 | -16% | -18% | -2% | ? | ? | 16µM*
CC(C)c1ccc(NC2(C#N)C(=O)Nc3ccccc32)cc1 (stereo not given) | . | 1% | 6% | -72* | -12% | 31%
C#CCCCO/N=C1/C[C@@H](O)[C@@H](O)[C@@H]2[C@@H]3C(=O)N(C[C@@H]4CCCO4)C(=O)[C@H]3CC[C@@H]12 | 0%[12.9 µM] | . | . | . | . | .
Cc1ccc(S(=O)(=O)c2nc(-c3ccccc3Br)oc2N(C)C)cc1 | . | -6% | -2% | 35 | 8% | .
CN(C)CCN(C(=O)c1ccc(N2C(=O)CCC2=O)cc1)c1nc2cc3c(cc2s1)OCCO3 | -11% | . | . | 74 | . | 35µM*
CC(C)(C)C1=CC(O)(c2ccccc2)C=C(C(C)(C)C)C1=O | -5% | ? | -8% | -60* | 8% | 4%
Cc1cc(C)cc(-n2c(SCC(=O)NC3CCCCC3)nc3c([nH]c4ccccc43)c2=O)c1 | . | -17% | 8% | 38 | . | -9%
Cc1c2cnn(CC(=O)NCCCN3CC(C)CC(C)C3)c(=O)c2c(C)n1Cc1ccccc1Cl (stereo not given) | 6% | -13% | 2% | -69* | -12% | -9%
CC(=O)Nc1ccc(S(=O)(=O)N(C)c2ccccc2)cc1 | 2% | -12% | 11% | -15 | -8% | -13%[11.4 µM]
O=C(CN(Cc1ccccc1)C(=O)CCl)c1cccc(Br)c1 | . | ? | -2% | -99* | 17% | 8.9µM*
Cc1ccc(NC(=O)c2sc(-n3nc(C)c(Cc4ccc5c(c4)OCO5)c3C)nc2C)cc1C | . | -4% | 0% | -113* | . | 0%
Cc1cc(C)c2c(=O)cc(C(=O)Nc3sc4c(c3C(=O)NCc3ccccc3)CCCC4)oc2c1 | . | 0% | -8% | 1 | . | -2%
Cc1nn(-c2ccccc2)c(N2CCCC2)c1/C=N/NC(=S)Nc1ccccc1F | 10% | 13% | -13% | -61* | -15% | -2%
Cc1cc(C)cc(N2C(=O)NC(=O)/C(=C/c3cccn3-c3ccc(Cl)cc3)C2=O)c1 | -3% | 14µM* | -4% | 70 | 9% | -26%
COc1ccccc1N1CCN(Cc2ccco2)CC1 | -6% | 13% | 33% | 69 | 12% | -32%
Cn1c(=O)c(C(=O)CN2CCCCCC2)c(N)n(Cc2ccccc2)c1=O | 0% | -7% | 2% | -24 | 24% | 35µM*
COc1ccc(-n2nc3ccc(NC(=O)c4ccc(C#N)cc4F)cc3n2)cc1Cl | . | -24% | 2% | ? | . | 4%
CCC1=C(OC(=O)N(CC)CC)N2C(=O)OC(=NCCOC)[C@]2(C)[C@H]2C1=CC[C@H]1C(=O)N(CC(=O)OC)C(=O)[C@H]12 | -6% | . | . | . | . | .
C[C@@H]1CC(=O)N(C)[C@H](c2ccccc2)[C@H]1S(=O)(=O)c1ccccc1 | . | . | . | -8 | . | .
O=C(c1ccc(F)cc1)N(c1ccccc1F)C(CCc1ccccc1)c1nc2ccccc2[nH]1 (stereo not given) | . | . | . | 11 | . | .
SMILES | Giardia FBPA inh | FMDV antiviral | Tb PYK inh | HCMV inh | RE007 growth inh | Sm TGR block
Cc1noc2ncnc(N3CCCC3)c12 | 5% | -2% | -3% | -11 | -7% | 1%
COC(=O)C1=C(C)NC(=O)/C1=C\c1cc(C)n(-c2cccc(C)c2)c1C | ? | -17% | -14% | -19 | 19% | 25µM*
NS(=O)(=O)c1cccc(NC(=O)C2CC(=O)N(Cc3ccco3)C2)c1 (stereo not given) | 8% | -8% | 4% | 36 | -2% | 50µM*
O=C(O)c1ccccc1-c1c2ccc(=O)cc-2oc2cc(O)ccc12 | 13% | . | -8% | . | . | .
O=C(/C=C/c1ccc(Cl)c([N+](=O)[O-])c1)Nc1ccc(N2CCCC2)c(Cl)c1 | 0% | -18% | 0% | -68* | 3% | 7%
O=c1[nH]c2ccccc2n1C1CCN(C(CCc2ccccc2)c2nnnn2C2CCCCC2)CC1 (stereo not given) | . | 28µM* | 5% | -91* | 0% | .
Cc1oc(-c2ccccc2NC(=O)C2CCC2)nc1CNC(=O)c1ccc2ccccc2c1 | . | 34% | . | . | . | .
CN(C)CCCN(C(=O)CCS(=O)(=O)c1ccccc1)c1nc2cc3c(cc2s1)OCO3 | . | 28µM* | 3% | -113* | 5% | 4µM*
Cc1cccc(N2C(=O)CC(=O)NC2=O)c1 | 0% | 7% | -10% | -6 | 27% | ?
COc1ccc(NC(=O)/C=C/c2c(Cl)nc3ccccn23)cc1 | -8% | -3% | 1% | -62* | -12% | 0%
CN(C)C(=O)c1ccc(-c2nc(Nc3ccccc3)c3ccccc3n2)cc1 | -13% | 25% | . | . | . | .
O=C(c1c[nH]c2ccccc12)N1CCOCC1 | -1% | 9% | 3% | -21 | 6% | ?
CCCOc1ccc(C(=O)Nc2cc3c(cc2N2CCOCC2)n(C)c(=O)n3C)cc1 | . | -12% | -14% | -6 | . | 0%
N#C/C(C(=O)N1CCCCC1)=C1\Nc2ccccc2S1 | -24% | 34% | -8% | 31 | ? | -1%
CCc1ccc(-n2nc(C)c3c(C)cc(=O)n(CC(=O)N4CCCc5ccccc54)c32)cc1 | . | -21% | -1% | 35 | . | -7%
COc1ccc(OC)c2sc(N3CCN(C(=O)C(C)(C)C)CC3)nc12 | . | 12% | -4% | 40 | . | 2%
Cc1ccc(C(=O)OCn2ncc(Cl)c(Cl)c2=O)cc1 | 6% | 16µM* | 14% | -102* | 50µM* | 4µM*

Bioassay records as filed in PubChem.
